Laboratory results reported in the supplement of paper PMC8728848.
Many of the other results were omitted from the sample, so the strongest signals are more common in it than they were.

Experiments:
Experiment in all cases: glycan array binding signal (z-score within array); higher = stronger binding
Settings in all cases: glycan notation: IUPAC condensed, linker removed
GalNAc(b1-4)GlcNAc = biological target: GalNAc(b1-4)GlcNAc
How it was run: (§1)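 Negative Z-scores can be read as non-binding. The Z-score is calculated within each array and then averaged across arrays of one protein sequence at different concentrations or buffers and across linkers. Arrays, 3228 in all, were curated from the Consortium for Functional Glycomics database and kept only where the protein sequence was available.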

GlcA(b1-3)GlcNAc = biological target: GlcA(b1-3)GlcNAc
How it was run: as §1

[1] = biological target: GlcNAc(a1-3)Gal(b1-4)GlcNAc
How it was run: as §1

[2] = biological target: GlcNAc(b1-3)Gal(b1-4)GlcNAc(b1-3)Gal(b1-4)GlcNAc(b1-2)Man(a1-3)[GlcNAc(b1-3)Gal(b1-4)GlcNAc(b1-3)Gal(b1-4)GlcNAc(b1-2)Man(a1-6)]Man(b1-4)GlcNAc(b1-4)GlcNAc
How it was run: as §1

[3] = biological target: GlcNAc(b1-3)Gal(b1-4)GlcNAc(b1-3)Gal(b1-4)GlcNAc(b1-3)Gal(b1-4)GlcNAc(b1-2)Man(a1-3)[GlcNAc(b1-3)Gal(b1-4)GlcNAc(b1-3)Gal(b1-4)GlcNAc(b1-3)Gal(b1-4)GlcNAc(b1-2)Man(a1-6)]Man(b1-4)GlcNAc(b1-4)GlcNAc
How it was run: as §1

[4] = biological target: GlcNAc(b1-4)[GlcNAc(b1-6)]GalNAc
How it was run: as §1

GlcNAc(b1-6)GalNAc = biological target: GlcNAc(b1-6)GalNAc
How it was run: as §1

[5] = biological target: Neu5Ac(a2-3)Gal(b1-3)GlcNAc(b1-2)Man(a1-3)[GlcNAc(b1-4)][Neu5Ac(a2-3)Gal(b1-3)GlcNAc(b1-2)Man(a1-6)]Man(b1-4)GlcNAc(b1-4)GlcNAc
How it was run: as §1

[6] = biological target: Neu5Ac(a2-3)Gal(b1-4)GlcNAc(b1-2)[Neu5Ac(a2-3)Gal(b1-4)GlcNAc(b1-6)]Man(a1-6)[Neu5Ac(a2-3)Gal(b1-4)GlcNAc(b1-2)Man(a1-3)][GlcNAc(b1-4)]Man(b1-4)GlcNAc(b1-4)GlcNAc
How it was run: as §1

[7] = biological target: Neu5Ac(a2-3)Gal(b1-4)GlcNAc(b1-3)Gal(b1-4)GlcNAc(b1-3)Gal(b1-4)GlcNAc
How it was run: as §1

[8] = biological target: Neu5Ac(a2-3)Gal(b1-4)GlcNAc(b1-3)Gal(b1-4)[Fuc(a1-3)]GlcNAc
How it was run: as §1

[9] = biological target: Neu5Ac(a2-3)Gal(b1-4)[Fuc(a1-3)]GlcNAc(b1-6)[Neu5Ac(a2-3)Gal(b1-3)]GalNAc
How it was run: as §1

[10] = biological target: Neu5Ac(a2-3)[GalNAc(b1-4)]Gal(b1-4)GlcNAc
How it was run: as §1

[11] = biological target: Neu5Ac(a2-6)Gal(b1-4)GlcNAc(b1-2)Man(a1-3)[Neu5Ac(a2-6)Gal(b1-4)GlcNAc(b1-2)Man(a1-6)]Man(b1-4)GlcNAc(b1-4)GlcNAc
How it was run: as §1

[12] = biological target: Neu5Ac(b2-6)Gal(b1-4)GlcNAc
How it was run: as §1

[13] = biological target: Neu5Ac9Ac(a2-6)Gal(b1-4)GlcNAc
How it was run: as §1

B1: AT3G09350(27) (Arabidopsis thaliana), Q84J81 (protein)
chain: MAKDGPNWDGLLKWSLSHADGTRPTRQLSEEDRKWFMEAMQSQTVDVVKRMKEITLVMQTPEQVLVEHGVTPEDIQDLLDELQEHVESIDMANDLHSIGGLVPLLSFLKNSHANIRAKAADVVSTIVQNNPRSQELVMETNALESLLSNFTSDTDIHARTQALGAISSLIRHNKPGVTAFKLANGYAGLRDALASDSVRFQRKALNLLQYLLQEDDSDRSIATGLGFPRVMMHLASSDDAEIREAALRGLLELSREKNDGSSSIDKSDEKLRQLLEERIKGITLMSQEDLETVKEERQLVDLLWSICYNEPSSLREKGLVVLPGEDALPPDVASKLFEPPLRASAANRNATEKKDEPMKLLGP
glycan array binding signal (z-score) (GalNAc(b1-4)GlcNAc): 7.59
glycan array binding signal (z-score) (GlcA(b1-3)GlcNAc): -0.957
glycan array binding signal (z-score) [1]: -0.46
glycan array binding signal (z-score) [2]: 0.28
glycan array binding signal (z-score) [3]: 0.057
glycan array binding signal (z-score) [4]: -0.008
glycan array binding signal (z-score) (GlcNAc(b1-6)GalNAc): 0.847
glycan array binding signal (z-score) [5]: -0.8
glycan array binding signal (z-score) [6]: -0.435
glycan array binding signal (z-score) [7]: 0.446
glycan array binding signal (z-score) [8]: -0.305
glycan array binding signal (z-score) [9]: 0.415
glycan array binding signal (z-score) [10]: -0.121
glycan array binding signal (z-score) [11]: 0.535
glycan array binding signal (z-score) [12]: 0.639
glycan array binding signal (z-score) [13]: -0.732
